Experiments:
Experiment in all cases: PBM binding z-score (relative to random genomic background probes); higher = stronger binding; sequences stand for … in GC…GCGATTGACAGCGTAGAATGAAGG
[1] = tested on: RARb homodimer (NR concentration 270 nM)
Summary of the method: (§1)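 Binding z-scores were set against random background probes. The data came from custom Agilent 4×180K protein-binding microarrays carrying double-stranded probes with 34-nt variable regions, incubated 1 h with ligand-free nuclear receptor dimers. Partner-specific antibodies detected binding, and scanned fluorescence was regression-normalized.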

[2] = tested on: RARg homodimer (NR concentration 270 nM)
Summary of the method: as §1

[3] = tested on: RXRa DBDmut IVT, anti-RXR (DBD mutation: RXRa K156A/R161A, NR concentration 90 nM)
Summary of the method: as §1

[4] = tested on: RXRa homodimer (NR concentration 180 nM)
Summary of the method: as §1

[5] = tested on: THRa:RXRa (NR concentration 90 nM, RXRa partner concentration 90 nM)
Summary of the method: as §1

[6] = tested on: THRa homodimer (NR concentration 90 nM)
Summary of the method: as §1

[7] = tested on: VDR homodimer (NR concentration 270 nM)
Summary of the method: as §1

| Sequence | PBM binding z-score [1] | PBM binding z-score [2] | PBM binding z-score [3] | PBM binding z-score [4] | PBM binding z-score [5] | PBM binding z-score [6] | PBM binding z-score [7] |
| --- | --- | --- | --- | --- | --- | --- | --- |
| CAGCCTAGTTCAGGGCCAGTATAGGAGGAACGTT | 0.7 | 0.665 | 0.532 | 0.15 | -0.00106 | -0.234 | 0.209 |
| TCGAGTGGGTTACGGGGGCATTCAGGGATGAAGA | 2.26 | 2.35 | 2.33 | 2.74 | 4.08 | 2.2 | 3.66 |
| GCTGCTAGGTCAACTGATGGTGAGCTAAAGCTCG | 3.06 | 5.32 | 1.5 | 2.69 | 2.86 | 0.689 | -0.42 |
| GCTTACGGGTCAAAAGTTATAGCATGAATAGAAT | 2.05 | 3.15 | 1.93 | 4.84 | 2.08 | -0.478 | 0.684 |
| CCTGCTAGGTCAATGGTCAGCTCAAGCAGCTCGC | 3.02 | 4.32 | 1.88 | 1.92 | 2.23 | 0.708 | 0.174 |
| GATACAGGGTCAGCTAGAGGGCAGAGTATGGAAA | 4.04 | 5.53 | 1.71 | 4.61 | 3.18 | 1.05 | 1.68 |
| ATATGTAGGTTACATGCGGGTCATTCAGGCTATG | 2.51 | 2.18 | 0.745 | 3.16 | 2.85 | 0.633 | 2.05 |
| TGGCCTAGGTCATGCGGGCCAGTATAGTGTCGGC | 2.85 | 4.45 | -0.03 | 3.03 | 2.68 | 0.284 | 0.128 |
| CCTACTGGGCCAAAGGACATTGATTCCAATGCTC | 0.475 | 0.664 | -0.27 | 0.166 | -0.11 | -0.145 | -0.13 |
| ATCGAAATGTCGTGAGGTGAGTATACAGAAAGGC | 0.113 | 0.683 | -0.3 | 0.0827 | 1.74 | 1.16 | -0.224 |
| CGAACTAGGTCAAAGGACAGGGAAAGGCGACGTA | 3.14 | 4.68 | 1.07 | 2.78 | 2.49 | 0.631 | 0.464 |
| CCTACTGGGCCAAAGGCCATTGATTCCAATGCTC | 0.736 | 0.568 | -0.726 | -0.132 | -0.0621 | -0.567 | -0.468 |
| ATCGAAAGGTCGACGAGGAGAGTATACACCGTTT | 2.37 | 3.81 | 1.18 | 3.91 | 2.27 | -0.0264 | 0.681 |
| TCTGCTAGGTCAGGTGGTCAGCTAACGAGCTGCC | 2.83 | 3.58 | 0.176 | 1.66 | 1.77 | 0.331 | -0.539 |
| AGTCAAAGTTCAGGACGAGGTACCGTAAAGCACG | 3.04 | 4.98 | 2.91 | 3.07 | 2.66 | 0.724 | 1.78 |
| GCTAGTGGGTCAGTAAAAGGTCACACACCGGTCG | 5.72 | 6.65 | 0.518 | 6.21 | 4.09 | 1.66 | 2.18 |
| ATCTCTAGGTAACAAGGTCAGTGAAAGAGAGGAC | 3.49 | 3.28 | 0.451 | 2.26 | 3.07 | 2.37 | 1.78 |
| CCTTACGGGTCACTGACAGGTCATAGCATTTGGA | 4.59 | 5.71 | 1.79 | 6.67 | 3.98 | 0.878 | 2.15 |
| TCGAGTAGGTTAGGGGGGCATTCAGGGATGAAGA | 2.58 | 2.54 | 2.58 | 2.32 | 3.86 | 2.28 | 3.28 |
| ATCGTAAGGTCGTGAGGTGAGTATACAGAAAGGC | 2.41 | 2.71 | 2.09 | 3.5 | 3.65 | 2.95 | 1.45 |
| AACGAAAGGTCGACGAGGTGAGTATACACCGTTT | 3 | 3.73 | 1.64 | 4.41 | 3.85 | 0.519 | 0.772 |

| Sequence | PBM binding z-score [1] | PBM binding z-score [2] | PBM binding z-score [3] | PBM binding z-score [4] | PBM binding z-score [5] | PBM binding z-score [6] | PBM binding z-score [7] |
| --- | --- | --- | --- | --- | --- | --- | --- |
| ACTCGGAGGACAAACGTCAGAGCTACGCCAGTGA | 0.0238 | 1.15 | 0.497 | -0.425 | 0.312 | -0.476 | -0.183 |
| CGAACTAGGTCAAAAGACAGTGAAAGGCGACGTA | 1.72 | 3.68 | 1.21 | 2.54 | 1.64 | -0.0657 | -0.0484 |
| TGTCAAAGCTCAAAGGTAACGTAAGTATCCACAC | 0.284 | 0.498 | -1 | 0.764 | 1.25 | -0.706 | -0.613 |
| TAGCCTAGGTCATTTGGCCAGTATAGTACGCATC | 2.59 | 4.08 | 1.99 | 2.73 | 2.65 | 0.679 | 1.27 |
| CGAACTAAGTCACCAGGACAGTGAAGAGGTTGGA | 0.502 | 0.343 | 0.000632 | 0.285 | 1.27 | 0.708 | 0.106 |
| CCTAGTTGGTCAGGAGGTCACAAACCGGATATGA | 3.97 | 4.1 | 0.534 | 4.38 | 3.31 | 2.01 | 2.44 |
| TCTCGGAGGACACGAAAGGTCAGTGCTCGACATC | 4.96 | 5.21 | 1.23 | 3.34 | 3.49 | 1.51 | 1.24 |
| CGAACTAAGTCATCCAGGACAGTGAATACATTGA | 0.33 | 0.549 | 0.248 | 0.264 | 1.55 | 1.1 | 0.0279 |
| CAAACTAGGTCAAGAGGTCAAACTCCGCTTCCCG | 5.81 | 7.93 | 3.21 | 8.2 | 4.49 | 2.71 | 5.63 |
| CCTCGGAGGTCAGAAGGTCAGAGCTGTCCGCTTT | 5.21 | 7.12 | 2.31 | 6.44 | 3.41 | 0.451 | 1.47 |
| CCTCGGAGGACAACAGGAGGTCAAAGCTGCCAGA | 3.77 | 3.86 | 0.524 | 3.56 | 3.43 | 1.34 | 2.4 |
| CGAACTAGGTCAACGACAGTGAATCTCCGCACGC | 2.87 | 4.2 | 1.61 | 2.45 | 2.54 | 1.08 | 0.435 |
| TAGCCTAGGTCATGCGGGCCAGCATAGTGTCGGC | 2.9 | 4.27 | 0.374 | 3.13 | 3 | 0.747 | 0.502 |
| TAGCCTAGGTCATTGGGCTAGTATAGTACGCATC | 2.59 | 4.2 | 1.47 | 2.84 | 2.71 | 0.251 | 0.989 |
| GATACAGGGTCAGCTAGAGGTCAGAGTATGGAAA | 5.26 | 7.07 | 1.95 | 7.42 | 4.49 | 1.85 | 3.45 |
| CGAACTAAGTCATTGACAGGACAGTGAATAGTAA | -0.122 | 0.434 | 0.322 | -0.0903 | 0.19 | -0.56 | -0.385 |
| ATCGAATGGTCGAGGTGAGTATAGAGAAAGGGAA | 0.319 | 0.76 | -0.577 | 0.118 | 0.936 | 0.55 | -0.57 |
| CGTCCAAGGTCATGGGAGGTCAGTGAAGACAGAT | 5.85 | 7.97 | 3.73 | 7.56 | 5.51 | 3.83 | 4.5 |
| TCTGCTGGGTCAACGATGGTCAGCTAATCTGCTA | 2.96 | 4.31 | 0.782 | 2.58 | 2.65 | -0.44 | -0.395 |
| CGAACTAGGTCACCAGGACAGCGAAGAGGTTGGA | 3.27 | 5.1 | 1.22 | 3.19 | 3.27 | 1.62 | 0.423 |
| CCTTACGGGTCTAGGTTATAGCACGGGTGGTACG | 0.113 | 0.0918 | -1.08 |  | 0.109 | 0.173 | -0.202 |

| Sequence | PBM binding z-score [1] | PBM binding z-score [2] | PBM binding z-score [3] | PBM binding z-score [4] | PBM binding z-score [5] | PBM binding z-score [6] | PBM binding z-score [7] |
| --- | --- | --- | --- | --- | --- | --- | --- |
| ATAAGTAGGTTAGGGTCATTCAGAAAGTAGGGAA | 3.7 | 3.3 | 2.39 | 5.12 | 4.31 | 3.58 | 4.32 |
| AGTCAAAGTTCAGGACGAGGTCACGTAAAGCACG | 5.39 | 7.28 | 3.45 | 6.81 |  | 4.95 | 5.43 |
| GCTGCTAGGTCATGTTGGTCAGCTAACGGGTACG | 3.21 | 4.33 | 1.85 | 2.51 | 2.83 | 1.39 | 1.44 |
| TAGCCTAGGTCATTCAGGGGGCAGTATAGAAAGC | 4.09 | 5.84 | 2.37 | 4.33 | 3.8 | 2.11 | 3.36 |
| CGAACTAGGTCAAAGGTCAGTGAAAGGCGACGTA | 5.03 | 6.89 | 2.37 |  | 4.55 | 1.2 | 1.85 |
| TAGCCTAGGTCATTGGGCCAGTATAGTACGCATC | 3 | 4.22 | 1.6 | 2.73 | 2.83 | 0.768 | 0.954 |
| AGTCAAAGGTCAGGACGAGGTAACGTAAAGCACG | 4.82 | 7.93 | 1.32 | 7.47 |  | 2.11 | 0.891 |
| GCTGCTAGGTCAACTGAAGGTCAGCTAAAGCTCG | 5.31 | 7.38 | 1.68 | 4.88 | 4.03 | 1.66 | 1 |
| CGTCCAAGGTCAAGGTCACTGAAAGAGACTCGAA | 5.6 | 8.3 | 3.73 |  |  | 4.35 | 4.03 |
| TCTGCTTGGTCAACGATGGTCAGCTAATCTGCTA | 0.448 | 0.624 | -0.0435 | 0.237 | 0.139 | -1.13 | -1.09 |
| GATACAGGGTGAAGGCCAGAGTACGCGTATTGAT | 0.673 | 0.704 | -0.695 | 0.721 |  | -0.473 | -0.248 |
| CCTTACGGGTAACTCCAGGTTATAGCATCGGAGT | 0.239 | 0.528 | -0.483 | 0.381 | 3.22 | 0.292 | 0.21 |
| TAGCCTAGGTCATTCAGGGGTCAGTATAGAAAGC | 5.2 | 6.28 | 2.75 | 5.8 | 4.22 | 2.13 | 4.47 |
| ATCGAAAGGTCGAAGGAGAGTATACCCACCCGAA | 1.98 | 3.81 | 0.774 | 3.75 | 1.76 | -0.242 | 0.458 |
| CGTCCAAGGTCAAAGGTCACTGAAGAGATGACGG | 5.74 | 8.6 | 4.13 | 10.1 | 4.9 | 3.25 | 4.21 |
| CGTCCAAGGTCACCAGGTCAGTGAAAGCGACGTG | 5.13 | 7.7 | 3.61 | 7.13 | 4.45 | 4.12 | 3.44 |
| ACTAATTGGTCAGCTGAGGTCACACACAATTCGG | 4.72 | 4.46 | 1.68 | 4.65 | 5.12 | 5.41 | 3.46 |
| CCTCGGAGGACAACCGGAGGTCAGAGCTGCCAGA | 3.53 | 3.47 | 0.243 | 1.86 | 3.14 | 1.3 | 1.41 |
| AATACAGGGTCCTCGTAGGCCAGAGTACGCACAG | 0.334 | 0.183 | -0.129 | 0.449 | 1.16 | 0.203 | 0.487 |
| CGTCCAAGGTCAATGCAAGGTCAGTGAAAGCATT | 5.5 | 7.06 | 3.92 | 6.02 |  | 4.02 | 3.85 |
